Shown are actives, neighbours in structure and some others; about 21% of the full set was active somewhere.
DRD3 agonist: activates the human D3 dopamine receptor. P35462. D3R DiscoveRx beta-arrestin cells, luminescence, 90 min. max activation, %. 0.58% of 410,000 active; in the data active means max activation above about 30%; further: 0% is about no effect
Target sequence (P35462 whole entry, looked up): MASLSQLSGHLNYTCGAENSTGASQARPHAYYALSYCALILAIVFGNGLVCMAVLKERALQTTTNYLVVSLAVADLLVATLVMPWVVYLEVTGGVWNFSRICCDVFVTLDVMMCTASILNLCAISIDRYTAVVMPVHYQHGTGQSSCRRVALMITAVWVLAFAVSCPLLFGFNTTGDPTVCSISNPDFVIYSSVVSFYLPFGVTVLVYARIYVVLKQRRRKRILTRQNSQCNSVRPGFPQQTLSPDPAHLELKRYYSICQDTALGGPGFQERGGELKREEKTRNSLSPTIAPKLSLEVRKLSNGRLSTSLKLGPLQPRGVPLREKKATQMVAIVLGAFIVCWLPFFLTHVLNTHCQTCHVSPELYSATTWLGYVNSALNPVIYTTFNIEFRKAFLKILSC
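Agonist-mode cell screen: cells plated at 1500/well and incubated overnight at 37 °C, then exposed to library compounds for 90 min at 37 °C. Detection reagent was added for 30–60 min at room temperature, and luminescence was read.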
TDP1 cell noCPT: qHTS for Inhibitors of human tyrosyl-DNA phosphodiesterase 1 (TDP1): qHTS in cells in absence of CPT; AID 686978, 2013; 15% of 420,000 active; Potency, µM (titrated, usually from 46.2 µM), inactives show at the highest dose activity change, negative = growth inhibition, actives largely listed as inhibitors; DT40 Tdp1-/- hTDP1 cells, no CPT, ATP luminescence, 48 h; further: potency means the concentration at half of the fitted maximal effect; on the % scale 0 is the no-effect control and ±100 the full control effect; nearly all actives have a fitted effect of over 55% in size
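No-CPT arm: Tdp1-/-;hTDP1 DT40 cells (400/well) plus compounds, incubated ≥48 hr at 37 °C. Readout CellTiter-Glo luminescence.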
ClpP mod: qHTS Assay for Activators of ClpP. ATP-dependent Clp protease proteolytic subunit (Bacillus subtilis (strain 168)), P80244. purified B. subtilis ClpP, FRET peptide cleavage, 20 min. Potency, µM (top dose mostly 57.5 µM), inactives show at the highest dose activity change, negative = active. 1.9% of 340,000 active; active means well fitted falling curve with a large enough effect; inconclusive means small, poorly fitted or top-dose-only effect; inactive means no such curve, though single readings can be large or run the other way; further: potency means the concentration at half of the fitted maximal effect; the source files actives as falling curves though it sought activators and does not explain the sign; nearly all actives have a fitted effect of over 65% in size
Target sequence (P80244 whole entry, looked up): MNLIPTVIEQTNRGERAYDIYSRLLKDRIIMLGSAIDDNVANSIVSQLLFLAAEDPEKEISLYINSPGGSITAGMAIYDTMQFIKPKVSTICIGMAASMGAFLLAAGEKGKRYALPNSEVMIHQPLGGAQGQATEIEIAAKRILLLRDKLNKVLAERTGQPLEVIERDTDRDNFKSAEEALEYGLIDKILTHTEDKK
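ClpP 10 microg/mL final, pH 8 Tris/KCl buffer with BSA, glycerol, Tween-20; compound pinned in; FRET-FV substrate; RT 20 min; Ex320/Em430; ΔFRET vs ADEP 5.8 microM, DMSO, no enzyme.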
DRD3 antagonist: antagonists of human D3 dopamine receptor; AID 652054; max response, negative = inhibition, %; 2.5% of 360,000 active; D3R cells, DiscoveRx beta-arrestin luminescence, antagonist mode; hits give low values; in the data active means max response below about -50%; inconclusive means no clear call, values can overlap the other calls; further: on the % scale 0 is the no-effect control and ±100 the full control effect
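Cells plated overnight at 1500 cells/well, then exposed to library compounds with dopamine controls for 90 minutes at 37 degrees C. DiscoveRx reagent added for 30–60 minutes at room temperature; luminescence read, quantitative HTS format.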
TDP1 cell CPT: growth inhibition of DT40 Tdp1-/-;hTDP1 cells with camptothecin (screen for TDP1 inhibitors); chicken DT40 Tdp1-/-;hTDP1 cells + 20 nM CPT, ATP luminescence, 48 h; Potency, µM (highest dose often 46.2 µM), without a hit: at the highest dose activity change, negative = growth inhibition, most hits filed as inhibitors; 12% of 420,000 active; AID 686979; further: potency means the concentration at half of the fitted maximal effect; on the % scale 0 is the no-effect control and ±100 the full control effect; nearly all actives have a fitted effect of over 55% in size
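Chicken DT40 Tdp1-/- cells stably complemented with human TDP1 were seeded at 400 cells/well in medium containing 20 nM camptothecin, exposed to pin-transferred compounds, and grown at 37 °C for at least 48 hr. Viability was read as ATP luminescence.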
IL1B secr inh: inhibitors of inflammasome signaling (IL-1 beta secretion) | AID 743279 | activity change, % at 57.5 µM | THP-1 LPS/ATP IL-1B secretion, AlphaLISA, 16 h; hits give low values | 4.7% of 360,000 active; in the data active means activity change below about -50%; inconclusive means mostly about -30% to -49%; further: on the % scale 0 is the no-effect control and ±100 the full control effect
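Secreted IL-1B measured by AlphaLISA bead assay after 16 h compound exposure of THP-1 cells; compounds (final up to 57.5 uM) added 1 h before LPS (250 ng/mL) and ATP (1.25 mM) stimulation; lower signal means less secretion.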
* hit, by the source's call; ? = inconclusive; . = no result shown; ! = not active in a repeat; [ ] = another dose, or the depositor's remark. Unless noted, the call rests on the fitted dose curve; in most records, active means well fitted inhibition curve with a large enough effect; inconclusive means small, poorly fitted or top-dose-only effect; inactive means flat fitted curve, though single readings scatter.

SMILES	DRD3 agonist	TDP1 cell noCPT	ClpP mod	DRD3 antagonist	TDP1 cell CPT	IL1B secr inh
COCCN(CC(=O)Nc1ccccc1C(F)(F)F)C(=O)/C=C/c1cc(Cl)c2c(c1)OCCO2	-14	?	?	1	?	-5
Cc1ccc(S(=O)(=O)Oc2ccc(N3C(=O)C4C5CCC(C5)C4C3=O)cc2)cc1 (configuration not stated)	-16	23µM*	.	-22	4.1µM*	27
Cc1ccc(C2(C)NC(=O)N(CC(=O)N3CCN(S(=O)(=O)c4ccccc4[N+](=O)[O-])CC3)C2=O)cc1 (configuration not stated)	-2	?	2%	2	-20%	-13
O=C(N/N=C/c1ccncc1)c1ccncc1	-10	-12%	.	-8	-4%	-14
Cc1cnc(-n2ncc(C(=O)NCC3COCCO3)c2C2CC2)nc1-c1cccs1 (configuration not stated)	.	-13%	.	.	-7%	.
N#Cc1ccc2ccn(CC(=O)NCc3ccccc3)c2c1	-13	18µM*	25µM*	-3	?	0
O=C(O)COc1ccccc1-c1ccccc1	-2	8%	1%	-2	4%	-1
O=C(Nc1ccc(F)c(Cl)c1)C1CCCN(C2=NS(=O)(=O)c3ccccc32)C1 (configuration not stated)	-5	?	2%	-15	?	-19
CC(=O)/C(=N\Nc1ccccc1)Oc1ccc(Br)cc1	1	?	.	-15	-16%	.
Cn1c(=O)[nH]c(=O)c2c1nc(Br)n2CCOc1ccccc1	4	16µM*	-3%	-53*	10µM*	25
Cc1oc(-c2cccc(Cl)c2)nc1CS(=O)(=O)CC(=O)NCc1ccccc1Cl	-5	?	-14%	.	-12%	.
CN(CC(=O)Nc1ccccc1C(F)(F)F)C(=O)c1ccc(N2C(=O)CCC2=O)cc1	9	-2%	.	-1	20%	13
N#Cc1c(C(F)(F)F)cc(-c2ccc(F)cc2)nc1SCC(=O)O	1	?	.	0	3%	43
CC(C)(CO)C(O)C(=O)NCCC#N (configuration not stated)	2	-22%	0%	9	2%	9
CCOc1cc(/C=N/NC(=O)C(=O)N2CCCC2)ccc1O	2	-3%	.	19	5%	36
COc1cccc(Nc2nnc(-c3cc4ccc(O)cc4oc3=O)s2)c1	8	23µM*	-25%	.	?	.
Cc1ccc(NS(=O)(=O)c2c(C(=O)N3CCCCCC3)c(C)n(C)c2C)cc1C	-3	?	0%	17	?	-22
CC(=O)C1=C(C)NC(SCC(=O)c2ccc(F)cc2)=C(C#N)C1c1ccco1 (configuration not stated)	14	?	-1%	12	?	-85*
CCn1cc(C(=O)NCCc2ccc(OC)c(OC)c2)c(=O)c2cc(S(=O)(=O)N3CCOCC3)ccc21	19	18µM*	-1%	14	?	-18
C[C@]12CCC(=O)C=C1CC[C@H]1[C@@H]3CC[C@](O)(C(=O)CO)[C@@]3(C)C[C@H](O)[C@@]12F	9	27µM*!	.	.	?	.
CCN(c1ccccc1)S(=O)(=O)c1ccc(Oc2ccc([N+](=O)[O-])cc2)nc1	-20	?	-1%	-16	?	-14
COCc1ccc(C(=O)N2CCOc3c(cc(-c4cc(C)c5cccc(OC)c5n4)cc3OC)C2)o1	.	-8%	.	.	13%[9.04 µM]	.
COc1cc(OC)cc(OCC(O)Cn2cnc3cc(C)c(C)cc32)c1 (configuration not stated)	4	16µM*	1%	19	?	-5
Cc1cccc(N2CCN(C(=O)Cn3c(C)c4cnn(-c5ccccc5)c(=O)c4c3C)CC2)c1C	6	5.8µM*	0%	.	7.3µM*	.
O=C(C1CCCCC1)N1CCN(S(=O)(=O)c2cccc([N+](=O)[O-])c2)CC1	0	10%	1%	20	-23%	0
SMILES	DRD3 agonist	TDP1 cell noCPT	ClpP mod	DRD3 antagonist	TDP1 cell CPT	IL1B secr inh
CCCS(=O)(=O)c1c(S(=O)(=O)CCC)c2ccccn2c1C(=O)OC	0	16µM*	?	12	21µM*	7
COc1cc(NCCCn2cnc3c(OC)ncnc32)cc(OC)c1OC	-9	-9%	1%	0	-14%	-16
O=C(NCc1ccccc1Cl)C1CCCN(c2ncnc3c2nc2n3CCCCC2)C1 (configuration not stated)	-9	?	.	6	?	-20
CC1Cc2ccccc2N1C(=O)CO/N=C/c1ccccc1OC(F)F (configuration not stated)	2	21µM*	.	2	?	-29
CC(=O)ON(C(C)=O)c1ccc(/C=C2/C=Cc3ccccc32)cc1	.	?	-2%	.	?	.
Cn1nc2c(c1C(=O)N1CCCC(C(=O)c3cc(F)ccc3F)C1)CCCC2 (configuration not stated)	-9	-36%	-3%	-3	16µM*	7
O=C(COC(=O)c1cc(S(=O)(=O)N2CCOCC2)ccc1F)c1ccc[nH]1	-1	-4%	-4%	2	8%	-62*
Cc1c(C(=O)NCc2ccccc2Cl)sc2ncnc(NCC3CCCO3)c12 (configuration not stated)	.	-7%	.	.	-4%[9.04 µM]	.
CCOc1ccc(NC(=O)c2cc(Cl)nc3ccccc23)cc1	4	15µM*	0%	-21	?	32
COc1cccc(C2NC(=O)CCC2[N+](=O)[O-])c1OC (configuration not stated)	5	-2%	.	0	24%	11
COc1cc(C(=O)N(C)CC2CCN(CCc3cccc(C(F)(F)F)c3)CC2)ccc1C	-18	?	.	-28	?	-86*
CCOc1cc(CNC(=O)c2ccccc2NC(=O)c2nsc3ccccc23)ccc1OC	1	18µM*	-10%	.	16µM*	.
CC(C)[C@H](CN1CCC[C@H]1CN1C(N)=NC[C@@H]1Cc1ccccc1)N1C[C@@H](Cc2ccccc2)N(CCc2ccc(Cl)c(Cl)c2)C1=N	-11	?	-3%	-29	9.2µM*	?
CSc1cccc(NC(=S)N2CCCN(Cc3ccccc3F)C2)c1	-11	-27%	.	-6	?	?
CC(=O)Nc1ccc(S(=O)(=O)N2CCN=C2SCc2ccc(F)cc2)cc1	3	26µM*	-1%	22	18µM*	-15
COc1ccc(C(=O)OCC(=O)c2ccco2)cc1[N+](=O)[O-]	-1	1%	-4%	-13	4%	-10
O=C(O)CCNC(=O)/C(=C/c1ccco1)NC(=O)c1ccco1	-1	-2%	-1%	-9	1%	2
